Laboratory results taken from PubChem BioAssay (EPA / NIEHS).
Several values for one entry are separate records, joined by “and”; a condition that tells them apart may be missing. Equal entries are not always repeated. The source holds several records for some structures; these can differ, active in one and inactive in another. Activity calls are given as the source filed them. How the source made its calls: active means hit-call score of the fitted dose curve at least 0.9, where 1 is the maximum; inactive means score below 0.9.

These compounds were tested on Interleukin-1 alpha (IL1a), IL1A (gene 3552) (assay: BSK_BF4T_IL1a: BioMAP Diversity Plus: BF4T Assay for Interleukin-1 alpha (IL1a) Biomarker Activity (AID 2284264)). Conditions: primary human bronchial epithelial cells with fibroblasts.
In short: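 ELISA read-out of IL-1α from bronchial epithelial cell/dermal fibroblast co-cultures 24 h after compound addition. Increases scored against DMSO negative control. Cytotoxicity monitored by sulforhodamine B staining of parallel cultures.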
`O=C(O)C(F)(F)C(F)(F)C(F)(F)C(F)(F)C(F)(F)C(F)(F)C(F)(F)C(F)(F)C(F)(F)F` was tested, and the AC50 was 14.3 µM (active) and 48 µM (active).
For `O=S(=O)(O)C(F)(F)C(F)(F)C(F)(F)C(F)(F)C(F)(F)C(F)(F)F`, the outcome was “inactive”.
For `O=S(=O)(O)C(F)(F)C(F)(F)C(F)(F)C(F)(F)F`, the outcome was “inactive”.
For `NS(=O)(=O)C(F)(F)C(F)(F)C(F)(F)C(F)(F)C(F)(F)C(F)(F)C(F)(F)C(F)(F)F`, the AC50 was 44.9 µM (active) and 24.2 µM (active).
`O=C(O)C(F)(F)C(F)(F)C(F)(F)C(F)(F)C(F)(F)F` was tested, and the outcome was “inactive”.
`O=C(O)C(F)(F)C(F)(F)C(F)(F)C(F)(F)C(F)(F)C(F)(F)C(F)(F)C(F)(F)F` was tested, and the AC50 was 48.7 µM (active) and 52.5 µM (active).

Each compound was assayed on Decorin, DCN (gene 1634) (assay: BSK_MyoF_Decorin: BioMAP Diversity Plus: MyoF Assay for Decorin Biomarker Activity (AID 2284265)). Conditions: primary human lung fibroblasts.
In short: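 Human lung fibroblast cultures were dosed for 24 h, and decorin was then measured by ELISA. Parallel cultures were stained with sulforhodamine B for total protein as a cytotoxicity check. Gain of signal was fitted relative to DMSO.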
In the case of `O=C(O)C(F)(F)C(F)(F)C(F)(F)C(F)(F)C(F)(F)C(F)(F)C(F)(F)C(F)(F)C(F)(F)F`, the AC50 is reported as 23.6 µM (active) and 22.3 µM (active).
With `O=S(=O)(O)C(F)(F)C(F)(F)C(F)(F)C(F)(F)C(F)(F)C(F)(F)F` the outcome was “inactive”.
With `O=S(=O)(O)C(F)(F)C(F)(F)C(F)(F)C(F)(F)F` the outcome was “inactive”.
With `NS(=O)(=O)C(F)(F)C(F)(F)C(F)(F)C(F)(F)C(F)(F)C(F)(F)C(F)(F)C(F)(F)F` the AC50 was 52.9 µM (active) and the outcome was “inactive”.
`Oc1c(Cl)c(Cl)c(Cl)c(Cl)c1Cl` was tested, and the AC50 was 10.2 µM (active).
`O=C(O)C(F)(F)C(F)(F)C(F)(F)C(F)(F)C(F)(F)F` was tested, and the outcome was “inactive”.
With `O=C(O)C(F)(F)C(F)(F)C(F)(F)C(F)(F)C(F)(F)C(F)(F)C(F)(F)C(F)(F)F` the outcome was “inactive”.
For `Sc1ccccc1`, the outcome was “inactive”.

These compounds were tested on KRT18 (gene 3875) (assay: BSK_BF4T_Keratin818: BioMAP Diversity Plus: BF4T Assay for Keratin 818 Biomarker Activity (AID 2284266)). Conditions: primary human bronchial epithelial cells with fibroblasts.
Experimental: BSK_BF4T is a cell-based, multiplexed-readout assay that uses bronchial epithelial cells and dermal fibroblasts, a human vascular primary cell, with measurements taken at 24 hours after chemical dosing in a microplate: 96-well plate.BSK_BF4T_Keratin818 is an assay component measured in the BSK_BF4T assay. It measures Keratin 8/18 antibody related to regulation of gene expression using ELISA technology.Data from the assay component BSK_BF4T_Keratin818 was analyzed at the endpoint, BSK_BF4T_Keratin818, in the positive analysis fitting direction relative to DMSO as the negative control and baseline of activity. Using a type of binding reporter, gain or loss-of-signal activity can be used to understand protein changes. To generalize the intended target to other relatable targets, this assay endpoint is annotated to the 'cell adhesion molecules' intended target family, where the subfamily is 'keratin'.
The levels of cell surface (or secreted, indicated by the prefix "s") biomarker endpoints were measured by ELISA. Overt cytotoxicity to cells in confluent adherent cultures (all systems other than the BT system) was assessed by measuring total protein levels using sulforhodamine B (SRB) staining in parallel cultures at the time of biomarker measurements, indicated as SRB endpoints. For proliferation assays for adherent cell types, individual cell types are cultured at sub-confluence and relative cell numbers quantified by SRB staining at time points optimized for each system (48 h: 3C and CASM3C systems; 72 h: BT and HDF3CGF systems; 96 h: SAg system). SRB was performed by staining cells with 0.1% SRB after fixation with 10% TCA and reading wells at 560 nm.Viability and proliferation of PBMC (T cells) was quantified by Alamar Blue reduction for the SAg and BT systems. For PBMC viability (referred to as PBMC Cytotoxicity within the assay endpoint names), cells were plated (75,000/well in a 96-well plate) and then chemical samples added for 1 h before addition of activators, SEB and TSST-1 (20 ng/mL final concentration each). Cells were incubated for 90 h. Then, Alamar Blue (20 uL/well) (Invitrogen, Cat DAL1100) was added for 6 h, and the plates were read with a fluorescence microplate reader at 546/580 nm (excitation/emission). For PBMC proliferation, cells were plated and activated as above but incubated for only 16 h prior to addition of Alamar Blue. Plates were read after 6 h.
With `O=C(O)C(F)(F)C(F)(F)C(F)(F)C(F)(F)C(F)(F)C(F)(F)C(F)(F)C(F)(F)C(F)(F)F` the AC50 was 15 µM (active) and the outcome was “inactive”.
With `O=S(=O)(O)C(F)(F)C(F)(F)C(F)(F)C(F)(F)C(F)(F)C(F)(F)F` the outcome was “inactive”.
For `O=S(=O)(O)C(F)(F)C(F)(F)C(F)(F)C(F)(F)F`, the outcome was “inactive”.
For `NS(=O)(=O)C(F)(F)C(F)(F)C(F)(F)C(F)(F)C(F)(F)C(F)(F)C(F)(F)C(F)(F)F`, the AC50 was 44.7 µM (active) and 31.5 µM (active).
With `O=C(O)C(F)(F)C(F)(F)C(F)(F)C(F)(F)C(F)(F)F` the outcome was “inactive”.
`O=C(O)C(F)(F)C(F)(F)C(F)(F)C(F)(F)C(F)(F)C(F)(F)C(F)(F)C(F)(F)F` was tested, and the AC50 was 51.6 µM (active) and 55.1 µM (active).
